Here are results for 92 compounds from PubChem BioAssay AID425 (Sanford-Burnham Center for Chemical Genomics, 2006).

Values joined by “and” are separate entries in the source; they are usually repeats but may differ in a detail not shown here. Equal values may be shown once. Screen size: about 110,000 compounds; about 190 (0.17%) were called active. The list comes from a sample in which actives are over-represented; it also holds similar structures and randomly drawn compounds. Entries with a potency or affinity are not part of this list. Values without a mark were called inactive. Cut-off read from the data, not from the text of the source: active = inhibition above about 50%; inactive = the rest.

The target of the assay is Dual specificity protein phosphatase 6 (Rattus norvegicus) (UniProt Q64346). Description: inhibition of rat DUSP6 enzyme activity – biochemical, in vitro, primary screen (AID 425).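 Note: plate controls were vehicle for no effect and reference inhibitor for full effect.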 The settings on record: recombinant MKP-3 phosphatase activity, fluorescence; at 20 µM; hits give high values.
Chain of Dual specificity protein phosphatase 6 (Rattus norvegicus) (Q64346 whole entry, looked up): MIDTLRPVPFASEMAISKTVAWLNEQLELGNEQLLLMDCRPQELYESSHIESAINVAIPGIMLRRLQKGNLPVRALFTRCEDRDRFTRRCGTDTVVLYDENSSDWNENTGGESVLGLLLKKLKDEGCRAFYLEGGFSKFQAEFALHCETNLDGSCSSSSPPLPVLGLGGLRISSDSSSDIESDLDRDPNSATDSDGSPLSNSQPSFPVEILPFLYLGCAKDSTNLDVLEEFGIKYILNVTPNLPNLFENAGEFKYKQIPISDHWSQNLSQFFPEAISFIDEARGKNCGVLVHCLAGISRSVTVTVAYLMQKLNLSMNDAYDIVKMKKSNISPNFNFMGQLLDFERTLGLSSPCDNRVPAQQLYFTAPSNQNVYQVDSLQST
Turning to `Cc1ccc(OCC(=O)N(Cc2ccc(N(C)C)cc2)C2CCS(=O)(=O)C2)cc1` (configuration not stated), the inhibition (usually the change of the read-out against control, counted positive when it falls) was -8.2%.

Take `CN(C)c1ccc(/C=C/C=C/c2cc[n+](CCCS(=O)(=O)[O-])cc2)cc1`: the inhibition was 5%.

For `COc1ccccc1/C=C/C=N/NC(=O)CSc1nc2ccccc2n1C`, the inhibition was 1.8%.

For `Cc1ccc(S(=O)(=O)Nc2cc(C)c(O)c(Sc3ncn[nH]3)c2)cc1`, the inhibition was 4.4%.

Regarding `O=C(c1cc2ccccc2oc1=O)N1CCCN(C(=O)c2cc3ccccc3oc2=O)CC1`, the inhibition is 3.4%.

Consider `CC1CC(=O)c2cnc(NCC3CCCO3)nc2C1` (configuration not stated), for which the inhibition is -7.6%.

Regarding `O=c1c2ccc(Br)c3cccc(c32)c2nc3cccc4cccc(c43)n12`, the inhibition is 2.3%.

Take `O=C1NC(=S)N(c2ccccc2F)C(=O)/C1=C/c1ccc(OCc2cccc(C(=O)O)c2)cc1`: the inhibition was 68.5% (active).

`O=C(O)COc1ccc(N2C(=O)c3c(Cl)c(Cl)c(Cl)c(Cl)c3C2=O)cc1`: the inhibition was 2.1%.

For `O=C(O)c1cccc(-c2ccc(/C=N/Nc3ccc([N+](=O)[O-])cn3)o2)c1`, the inhibition was 51.1% (active).

Consider `CC(=O)N(C)c1ccc(NC(=S)Nc2ccccc2)cc1`, for which the inhibition is 2.9%.

Take `Cc1ccc(S(=O)(=O)NCC(=O)N(CCc2ccccc2)CC(=O)NCc2ccco2)cc1`: the inhibition is -4.7%.

Regarding `Cc1ccc(/C(O)=C2\C(=O)C(=O)N(CCCC(=O)O)C2c2ccccc2)cc1` (configuration not stated), the inhibition is 2.5%.

On to `Cc1ccc2nc(NC(=O)c3ccccc3)sc2c1`, for which the inhibition was 1.9%.

On to `COC(=O)c1ccccc1OCc1cccc(C)n1`, for which the inhibition is -5.5%.

As for `COc1ccc(C2CC(=O)C3=C(C2)Nc2ccccc2NC3c2cccs2)cc1` (configuration not stated), the inhibition is 3.6%.

As for `COc1ccccc1/C=C1\SC(=S)N(NC(=O)Cc2ccccc2)C1=O`, the inhibition was 2.2%.

Take `O=C(NCCNc1ccc([N+](=O)[O-])cc1Cl)c1ccccc1Cl`: the inhibition is 1.6%.

For the compound `O=C(O)CC(NC(=O)C(c1ccccc1)c1ccccc1)c1ccco1` (configuration not stated), the inhibition is -9.2%.

With `O=[N+]([O-])c1cccc2c1NC(c1ccccc1F)C1CC=CC21` (configuration not stated), the inhibition is 2.2%.

As to `COc1ccccc1/C=C1\SC(=S)N(Cc2ccco2)C1=O`, the inhibition is 0.9%.

In the case of `CCCOc1ccc(C2/C(=C(/O)c3ccccc3)C(=O)C(=O)N2CCCN(C)C)cc1OC` (configuration not stated), the inhibition was -0.5%.

In the case of `CN(Cc1ccccc1)c1oc(-c2ccco2)nc1C#N`, the inhibition was -1.5%.

As for `Cc1ccc(S(=O)(=O)Nc2cc(Sc3nc4ccccc4[nH]3)c(O)c3ccccc23)cc1`, the inhibition is 8.1%.

As to `CC(C)c1ccc(N2C(=O)NC(=O)/C(=C/c3ccc(I)o3)C2=O)cc1`, the inhibition was 12.4%.

For the compound `COc1cccc(N2C(=O)C(=Cc3ccc(OC)cc3OC)C(=O)NC2=S)c1`, the inhibition is 2.6%.

As to `CCN1CCN(CCCNC(=O)Cn2cc3c(n2)CCCC3)CC1`, the inhibition is -12%.

On to `CC(C)=C1C2CCC1C(C(=O)NCCC1=CCCCC1)C2C(=O)O` (configuration not stated), for which the inhibition is 1.3%.

As to `Cc1ccc(C(=O)O)cc1N1C(=O)c2ccccc2C1=O`, the inhibition is -1.1%.

Take `CC(=O)N(C)C1=C(Cl)C(=O)c2ccccc2C1=O`: the inhibition was 54.9% (active).

As to `Oc1ccc(N=Nc2ccc(Cl)cc2)c2cccnc12`, the inhibition was 2.7%.

On to `O=C(c1ccc(N2CCN(C(=O)c3ccccc3Br)CC2)cc1)c1cccc(F)c1`, for which the inhibition is 52.2% (active).

As to `CN=CC1=C(O)c2ccccc2C1=O`, the inhibition is -0.6%.

For the compound `O=C1/C(=C/c2cccc3ccccc23)SC(=S)N1Cc1ccco1`, the inhibition was 1.1%.

Consider `CCN(CC)S(=O)(=O)c1cccc(C(=O)Oc2cccnc2)c1`, for which the inhibition is -10.3%.

For the compound `COc1ccc([N+](=O)[O-])cc1NC(=O)c1ccc(N(C)C)cc1`, the inhibition was 1.4%.

Regarding `O=C(Nc1cccc2c1CCCC2)c1ccc(Br)cc1`, the inhibition is 2.6%.

As for `CCOC(=O)c1c2c(n(C)c1CO)C(=O)C(=O)c1ccc(Br)cc1-2`, the inhibition was 120% (active).

In the case of `O=C(O)c1cccc(N2C(=O)c3ccc(Br)cc3C2=O)c1`, the inhibition was 0.9%.

With `CCOc1ccc(N(CC(=O)NCc2ccccc2)S(C)(=O)=O)cc1`, the inhibition was -13.8%.

Take `O=C1NN(c2ccccc2)C(=O)/C1=C/c1ccc([N+](=O)[O-])o1`: the inhibition was 56.6% (active).

For the compound `Cc1ccc(-n2nc(-c3ccccc3)c3c2C(=O)C=CC3=O)cc1`, the inhibition was 38.9%.

Regarding `O=C(O)/C=C/c1ccc(-c2ccc(Cl)c(Cl)c2)o1`, the inhibition was -3.2%.

Regarding `CN(C)c1ccc(/C=C2/SC(N=Nc3c(O)[nH]c4ccccc34)=NC2=O)cc1`, the inhibition is 28.7%.

Take `COc1ccc(-c2cc(C(=O)N/N=C(\C)c3ccc([N+](=O)[O-])cc3)[nH]n2)cc1`: the inhibition was 4%.

As for `O=C1NC(=O)N(c2ccccc2)C(=O)/C1=C\c1ccc(Br)o1`, the inhibition was 8.3%.

Take `CN1C(=O)/C(=C\c2cc(Br)ccc2OCc2ccccc2)SC1=S`: the inhibition was 2.6%.

With `O=C(CN1CCCCCC1)Nc1cccc2c1OCO2`, the inhibition was 0.2% and -9.3%.

Turning to `CCOC(=O)c1nc2ccccc2s1`, the inhibition was -6.5%.

Regarding `Cc1ccc(C)n1-c1ccc(Cl)cc1C(=O)O`, the inhibition was 104% (active).

Consider `COc1ccc(C2NC(=O)NC(C)=C2C(=O)Nc2ccccc2C)cc1OC` (configuration not stated), for which the inhibition was -0.4%.

`O=C(O)CCCCCN1C(=O)C(=O)/C(=C(/O)c2ccccc2)C1c1ccc(F)cc1` (configuration not stated): the inhibition was 0.8%.

For the compound `CCOC(=O)CNC(=S)Nc1ccc(F)cc1`, the inhibition is 1.8%.

With `CCOC(=O)c1ccc(N2C(=O)C(O)=C(C(C)=O)C2c2ccccn2)cc1` (configuration not stated), the inhibition was -5.9%.

Consider `O=C(Nc1nncs1)c1cc(-c2ccccc2Cl)nc2ccccc12`, for which the inhibition was 1.9%.

For the compound `CCOCCOC(=O)c1ccc(NC(=O)/C=C/c2ccc(OC)c(Br)c2)cc1`, the inhibition is 2.5%.

In the case of `O=C1C=CC(=NS(=O)(=O)c2ccc(Cl)c([N+](=O)[O-])c2)C=C1`, the inhibition is 10.8%.

`Cn1c(CCNC(=O)c2ccccc2F)nnc1SCc1nc2ccccc2c(=O)[nH]1`: the inhibition was -5.4%.

`CCOc1ccc(NC(=O)CSc2nc3ccc(OC)cc3[nH]2)cc1`: the inhibition was -0.2%.

On to `Cc1onc(-c2ccccc2Cl)c1C(=O)NCc1cccs1`, for which the inhibition was 5.5%.

In the case of `O=C(CCCC(=O)OCC(F)(F)C(F)F)Nc1ccc(F)cc1F`, the inhibition is -2.5%.

In the case of `O=C(O)c1ccc(NC(=O)c2cc3cc(Br)ccc3oc2=O)cc1`, the inhibition was 3.5%.

With `C=CCn1c(SCC(=O)NCc2cccs2)nnc1C1CCCCC1`, the inhibition is -0.2%.

Take `CC(C)CSc1nc2c(c(=O)[nH]c(=O)n2C)n1CC(O)COc1cccc2ccccc12` (configuration not stated): the inhibition was -2.5%.

Consider `Cc1ccc(S(=O)(=O)/N=C2\C=C(n3cnc4ccccc43)C(=O)c3ccccc32)cc1`, for which the inhibition is 36.8%.

In the case of `CCOC(=O)c1ccc(NC(=O)CN(c2ccccc2OC)S(=O)(=O)c2ccccc2)cc1`, the inhibition is -2.1%.

In the case of `COc1cc(C(=O)O)c(-n2c(C)ccc2C)cc1OC`, the inhibition is 5%.

In the case of `O=c1oc2cc(O)c([N+](=O)[O-])cc2cc1-c1csc(-c2cc3ccccc3oc2=O)n1`, the inhibition is 85.1% (active).

For `CCCC(C)NS(=O)(=O)c1ccc(C)cc1` (configuration not stated), the inhibition was -0.1%.

Take `O=C1NC(=S)N(c2ccccc2F)C(=O)/C1=C/c1ccc(Sc2ccccc2)o1`: the inhibition was 7.1%.

As for `Cc1cc(C)cc(N2C(=O)NC(=O)/C(=C\c3ccc([N+](=O)[O-])o3)C2=O)c1`, the inhibition was 25.1%.

For the compound `COC(=O)c1ccc(C(=O)OC)c(N)c1`, the inhibition is -12.2%.

Regarding `Cc1ccc(-c2nc(NC(=O)CSc3nnnn3-c3ccccc3)ns2)cc1`, the inhibition was 2.1%.

For the compound `O=C(c1oc2ccccc2c1N1CCCCC1)N1CCCCC1`, the inhibition was 2.6%.

For `O=C(O)CCCCCN1C(=O)/C(=C\c2ccc(-c3ccc(Cl)c(Cl)c3)o2)SC1=S`, the inhibition is 1.8%.

As for `O=C1C=CC(=NS(=O)(=O)c2ccccc2)c2ccccc21`, the inhibition is 68.4% (active).

Turning to `O=c1/c(=C/c2ccc(-c3ccc([N+](=O)[O-])cc3Cl)o2)sc2nc3cc(Br)cnc3n12`, the inhibition is 1%.

`CCC(=O)N1c2ccc(S(=O)(=O)CCC(=O)N3CCn4c3nc3ccccc34)cc2CC1C` (configuration not stated): the inhibition is 6.1%.

With `CC(=O)Nc1ccc(S(=O)(=O)Nc2cc(C)ccc2C)cc1`, the inhibition was 0.4%.

For `O=C1NN(c2ccccc2)C(=O)/C1=C/c1ccc(-c2ccccc2[N+](=O)[O-])o1`, the inhibition was 16%.

With `CCn1c(SCC(=O)N/N=C/C=C/c2ccccc2)nc2ccccc21`, the inhibition is 1.5%.

For the compound `CCn1cc(C(C)NC(=O)COc2ccc(Cl)cc2C)c(C)n1` (configuration not stated), the inhibition is -4%.

With `O=c1c2ccc(Br)c3cccc(c32)c2nc3ccc4c5c(ccc(c35)n12)CC4`, the inhibition is 0.3%.

On to `CCOC(=O)c1c2c(n(Cc3ccccc3)c1C)C(=O)C(=O)c1ccc(Br)cc1-2`, for which the inhibition was 34%.

In the case of `O=C1C(Nc2ccc(Cl)cc2)=C(N2CCOCC2)C(=O)c2ccccc21`, the inhibition is 2%.

Regarding `Cn1cccc1/C=C1/C(=O)NC(=S)N(c2cccc(Cl)c2)C1=O`, the inhibition is 60.6% (active).

With `COc1cc(/C=C2/SC(=S)NC2=O)c([N+](=O)[O-])cc1OC`, the inhibition is 50.1% (active).

Regarding `Cc1c(CN(C)C)c2c(n1C)C(=O)c1ccc(Br)cc1-2`, the inhibition was 1.2%.

For `Cc1cc(NC(=O)CSc2ccc(-c3nc4cc(C)c(C)cc4[nH]3)cn2)no1`, the inhibition is 0.6%.

In the case of `Cc1ccccc1NC(=O)CCCN1C(=O)/C(=C/c2cccc3c2OCO3)SC1=S`, the inhibition was 4.3%.

Regarding `c1ccc(-c2noc(C34CC5CC(CC(C5)C3)C4)n2)nc1`, the inhibition is -5.1%.

In the case of `O=C1c2ccccc2C(=O)c2c1c(-c1ccccc1)nn2-c1ccccc1`, the inhibition is 1.2%.
